We go through 52 compounds from ChEMBL document CHEMBL3988442, “University of Dundee, Small-Polar-MMV Screening Library” (2021).

Screen size: about 68,000 compounds; about 25 (0.04%) showed an effect of 50% or more. The list comes from a sample in which strong results are over-represented; it also holds similar structures and randomly drawn compounds.

The test deals with T1, Methionyl-tRNA synthetase, putative (Leishmania donovani (strain BPK282A1)) (UniProt E9BF75).
T1 sequence (whole entry): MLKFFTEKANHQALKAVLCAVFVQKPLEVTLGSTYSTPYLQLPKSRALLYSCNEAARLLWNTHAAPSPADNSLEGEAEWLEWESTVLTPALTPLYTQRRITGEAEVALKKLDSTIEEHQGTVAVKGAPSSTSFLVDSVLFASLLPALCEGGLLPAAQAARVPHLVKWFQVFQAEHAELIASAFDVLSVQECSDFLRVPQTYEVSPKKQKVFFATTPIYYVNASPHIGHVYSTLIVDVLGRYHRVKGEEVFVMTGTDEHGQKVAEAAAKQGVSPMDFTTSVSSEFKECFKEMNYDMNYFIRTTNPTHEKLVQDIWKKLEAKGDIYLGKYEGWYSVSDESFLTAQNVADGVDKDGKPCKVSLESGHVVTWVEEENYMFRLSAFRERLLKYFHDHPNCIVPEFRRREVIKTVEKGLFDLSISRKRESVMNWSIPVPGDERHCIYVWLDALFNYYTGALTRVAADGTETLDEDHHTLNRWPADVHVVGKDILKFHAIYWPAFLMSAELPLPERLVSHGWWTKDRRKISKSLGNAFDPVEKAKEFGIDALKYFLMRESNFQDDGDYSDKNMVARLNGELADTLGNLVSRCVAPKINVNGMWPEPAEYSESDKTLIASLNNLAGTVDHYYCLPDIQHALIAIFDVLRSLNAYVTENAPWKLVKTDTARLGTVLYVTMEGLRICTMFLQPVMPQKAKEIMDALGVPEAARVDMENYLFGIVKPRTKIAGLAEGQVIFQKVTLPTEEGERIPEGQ
Put plainly: Leishmania donovani Methionine tRNA synthetase (LdMetRS):v6. Primary screen assay. On the set-up: conc 80 nM, time 150 minutes. It is filed as functional.
The term inhibition denotes the change of the read-out against control, counted positive when it falls. For the compound `CCS(=O)(=O)CCNC(=O)[C@@]12CNC[C@@H]1CN(C1CCCC1)C2`, the inhibition came out at 6.92%.
The result for `O=C(NC1CC1)[C@@H]1CCO[C@@H]2CCN(CC3CCC3)C[C@H]21` reads 16.2%; that for `O=C(c1ccco1)N1C[C@@H]2CN(c3ccccn3)C[C@@H]2C1`, 6.11%; that for `COCC(=O)N1C[C@@H]2CCCO[C@@H]2[C@H](N(C)Cc2ccco2)C1`, -6.25%.
With `CCn1nc(C)c(CNCCn2cc(C)cn2)c1C`, the inhibition came to -6.21%.
The value for `Cc1ccccc1C(=O)N1C[C@@H]2CCN(c3cccnc3)C[C@@H]2C1` was 10.5%; that for `Cc1ccc(N2CCO[C@H]3CN(C(=O)c4cccc(C)n4)C[C@H]32)nn1` was 5.75%.
The value for `Cc1occc1C(=O)N1C[C@@H]2OCCN(c3ncccn3)[C@@H]2C1` was 9.59%; that for `Cc1nc(C)n(CC2CCCN2Cc2nc3ccccc3nc2C)n1` (configuration not stated) was 13.3%.
The value for `CC(C)CC(=O)N1CC[C@@H]2[C@H](CC1)N(Cc1cccnc1)CCS2(=O)=O` was 15.2%; that for `OCC1N(Cc2ccc(F)cc2)[C@H]2CC[C@]1(O)CC2` (some centres not stated) was 12.3%.
Consider `Cc1cnn(CCNCc2c(C)nn(Cc3ccccc3)c2C)c1`, for which the inhibition stood at 9.32%.
As to `NCC1CCN(C2CCN(c3ccc(-c4ccco4)cc3)CC2)C1` (configuration not stated), the inhibition turned out to be 52.7%.
In the case of `CCc1[nH]c2c(CNc3cncc(C(=O)N(C)C)n3)cc(F)cc2c1C`, the inhibition was 28.6%.
Take `O=C(Cn1ccc(=O)cc1)N1C[C@H]2CC[C@@H]1CN(c1ncccn1)C2`: the inhibition is 15.1%.
Take `O=C(CCNC(=O)c1ccccc1F)NCCNc1cccnc1`: the inhibition stood at 120%.
For `CCS(=O)(=O)NC[C@]12COC[C@H]1CN(Cc1ccsc1)C2`, the inhibition stood at 7.3%.
As for `CCN1Cc2nc(OC)c(CNC(=O)C3CCS(=O)(=O)CC3)cc2C1=O`, the inhibition is -0.86%.
As to `O=C(NCC1CCOCC1)[C@H]1C[C@@H]2CCN(Cc3ccccc3)C[C@H]2O1`, the inhibition came out at 18.4%.
With `CC1=N[C@@]2(CC[C@@H]3CN(Cc4ccccc4C)C[C@@H]32)C(=O)N1CC1CC1`, the inhibition was 6.09%.
On to `CSc1ncccc1C(=O)N1C[C@H]2CC[C@@H]1CN(C(=O)N(C)C)C2`, for which the inhibition is 16.9%.
As for `CS(=O)(=O)N1CC[C@H]2O[C@H](C(=O)NCCc3ccccn3)CC[C@H]21`, the inhibition was 7.41%.
As for `Cc1noc([C@@H]2C[C@H]3OCC[C@H]3N(Cc3sccc3C)C2)n1`, the inhibition is 10.5%.
For `Cc1nc(C)n(CC2CCCN2Cc2nc(N)c3ccccc3n2)n1` (configuration not stated), the inhibition was found to be 11.2%.
Turning to `Cc1cncc(C(=O)N2C[C@H]3CCC[C@@]3(COc3ccccn3)C2)c1`, the inhibition turned out to be 8.5%.
For `CN(C)CCN1CC[C@H]2[C@@H]1CCN2Cc1ccc2c(c1)OCO2`, the inhibition amounted to 5.56%.
In the case of `Cc1nc(CN2C(=O)C[C@@H]3[C@@H]2CCN3S(=O)(=O)C2CC2)cs1`, the inhibition came to 11.7%.
The value for `CCCC(C)NC(=O)c1ccc(-c2ccco2)[nH]c1=O` (configuration not stated) was 9.58%; that for `CS(=O)(=O)NC[C@H]1OC[C@H]2CN(Cc3ccsc3)CC[C@H]21` was 17.8%; that for `Cn1ccnc1CN1C[C@H]2CN(S(C)(=O)=O)CCN2C1=O` was 12%.
With `N#Cc1ccccc1CN1C[C@H]2CC[C@@H]1CN(C(=O)c1cccnc1)C2`, the inhibition stood at 15.4%.
For `Cn1cc(C(=O)N[C@@H]2CN(Cc3cccs3)[C@@H]3CCCO[C@@H]32)cn1`, the inhibition was 16.3%.
Take `O=C([C@@H]1COC[C@H]2CN(C3CCCCC3)C[C@H]21)N1CCOCC1`: the inhibition worked out at 14.6%.
As to `CNS(=O)(=O)c1ccc(CNC(=O)C2CCCO2)cc1` (configuration not stated), the inhibition was determined as -0.269%.
For `Cc1cnn(CCNCc2c(C)nn(-c3ccccc3)c2C)c1`, the inhibition was 121%.
For the compound `CCCSCC(=O)N1C[C@@H]2CC[C@H](C1)N(Cc1ccccn1)C2=O`, the inhibition turned out to be -1.42%.
As for `CS(=O)(=O)NC[C@]12COC[C@H]1CN(CCc1ccccc1)C2`, the inhibition came to 13.1%.
In the case of `Cc1ocnc1C(=O)N1CCN(Cc2ccccc2)[C@@H]2CS(=O)(=O)C[C@@H]21`, the inhibition turned out to be 11.8%.
As for `COCCN1C[C@H]2CC[C@@H]1CN(C(=O)CCn1cc(Cl)cn1)C2`, the inhibition came to 9.25%.
On to `N#Cc1ccccc1CN1C[C@@H]2CC[C@H](C1)N(CC1CCC1)C2=O`, for which the inhibition worked out at 19.4%.
The value for `Cc1nnc([C@H]2C[C@H]3CN(C(=O)Cc4ccc(F)cc4)CC[C@@H]3O2)o1` was 18.5%; that for `Cc1cnn(CCNCc2ccccc2F)c1` was 13%; that for `CCc1[nH]c2c(CNc3cncc(C(=O)N(C)C)n3)cc(C)cc2c1C` was 32.3%.
On to `c1ccc(CN2CC[C@@H]3O[C@@H](COCC4CCOCC4)CC[C@@H]32)nc1`, for which the inhibition stood at 10.1%.
`Cc1ccc(CN2CC[C@H]3CO[C@H](CN(C)C)[C@H]3C2)o1`: the inhibition was found to be 15.1%.
For the compound `Cc1nc(COC[C@@H]2CC[C@H]3[C@H](CCN3S(C)(=O)=O)O2)cs1`, the inhibition worked out at 15.2%.
In the case of `CCCN1C[C@H]2CC[C@@H]1CN(Cc1cccc(O)c1)C2`, the inhibition turned out to be 3.78%.
Take `O=C1OCCN1CC(=O)N1C[C@H]2CC[C@@H]1CN(C(=O)c1ccccc1)C2`: the inhibition is 10.6%.
Regarding `COc1cc(N2CC[C@@H]3O[C@@H](C(=O)NCCN(C)C)C[C@@H]32)ncn1`, the inhibition worked out at 4.66%.
`COc1cc(CN2CCCC[C@]3(C)NC(=O)CC[C@H]23)ccc1F`: the inhibition is 14.2%.
The result for `CCCN1C[C@H]2CC[C@@H]1CN(C(=O)c1ccc(N(C)CCO)cc1)C2` reads 12.9%.
The value for `CN(C)CCN1C[C@@H]2CN(S(=O)(=O)c3ccccc3)C[C@@H]2C1=O` was 17.1%.
